Cruzain noTriton: inhibitors of Trypanosoma cruzi cruzain without detergent. P25779. purified cruzain, Z-FR-AMC fluorescence, no detergent. Potency, µM, usual class: inhibitors. 2.3% of 200,000 active; note: nearly all actives have a fitted effect of over 40% in size
Target sequence (P25779 123-467 limits assumed): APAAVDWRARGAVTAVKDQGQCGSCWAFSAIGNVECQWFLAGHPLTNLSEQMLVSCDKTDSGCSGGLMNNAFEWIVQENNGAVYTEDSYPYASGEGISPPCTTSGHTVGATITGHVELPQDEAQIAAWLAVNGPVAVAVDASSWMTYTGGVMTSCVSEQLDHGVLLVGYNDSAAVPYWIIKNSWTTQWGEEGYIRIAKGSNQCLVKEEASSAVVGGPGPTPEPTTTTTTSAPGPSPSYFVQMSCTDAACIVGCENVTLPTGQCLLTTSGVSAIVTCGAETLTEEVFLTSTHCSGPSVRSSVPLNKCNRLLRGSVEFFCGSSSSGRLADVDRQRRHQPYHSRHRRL
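Detergent-free condition (0.00005% Triton X-100) in acetate buffer pH 5.5 with DTT. 1.5 nM enzyme and compound were pre-mixed 15 min, then 2 uM Z-FR-AMC substrate added; reaction progress from fluorescence change between first and third reads (60 s).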
Cruzain Triton: inhibitors of Trypanosoma cruzi cruzain with detergent. AID 1478. purified cruzain, Z-FR-AMC fluorescence, 0.01% Triton. Potency, µM, hits mostly inhibitors. 0.43% of 200,000 active. P25779; note: nearly all actives have a fitted effect of over 40% in size
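Cruzain (1.5 nM) preincubated 15 min at RT with compound in 100 mM sodium acetate pH 5.5, 5 mM DTT, 0.01% Triton X-100. Reaction started with 2 uM Z-FR-AMC; AMC fluorescence (ex 360/em 450 nm) change over 60 s gave rate.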
Each line names hits and unclear results; the compound was inactive in the other large screens. Shown are actives, neighbours in structure and some others; about 2.4% of the full set was active somewhere. Calls come from the whole dose curve; as a rule, active = well fitted curve in the direction sought with a large enough effect; inconclusive = small, poorly fitted or top-dose-only effect, or another doubt; inactive = no such curve, though single readings can be large; an effect the other way counts as inactive or inconclusive.

COc1ccc(-n2c(C)cc(C(=O)COC(=O)c3cc(NC(=O)c4cccs4)c(OC)c(OC)c3)c2C)cc1	Cruzain noTriton inconclusive
Cc1cccc(N=C2NN=C(c3ccc4c(c3)OCCO4)CS2)c1	Cruzain noTriton 15.8µM
O=C(Nc1nc(-c2ccccc2)c(-c2ccccc2)s1)c1ccc(S(=O)(=O)N2CCCCC2)cc1	Cruzain noTriton 3.98µM
C/C(=N\Nc1nc(-c2ccccc2)cs1)c1cccs1	Cruzain noTriton 7.9µM, Cruzain Triton inconclusive
COc1ccc(C)cc1NC(=O)c1cc2c(s1)-c1ccccc1SC2	Cruzain noTriton 15.8µM
C[C@H](NC(=O)c1ccccc1Cl)C(=O)OC(C(=O)Nc1cc(C(F)(F)F)ccc1Cl)c1ccccc1 (stereo not given in full)	Cruzain Triton inconclusive
O=C(Nc1ccccc1)N1CC[C@@]2(CCCN(C(=O)c3cccc(F)c3)C2)C1	none
CCCCCn1c(CCNC(=O)CCC)nc2ccccc21	none
O=C(NC1CCCCC1)c1cc(-c2ccco2)on1	none
CSCC[C@H](NC(=O)c1cccc([N+](=O)[O-])c1C)c1nc2ccccc2[nH]1	Cruzain Triton 14µM
Cc1ccc(-c2nc3ccc(Cl)cn3c2Nc2ccc3c(c2)OCCO3)s1	none
O=C(CCC(=O)N1CCOc2ccccc21)NCc1cccs1	none
Cc1cc(C)cc(NC(=O)Cn2c3ncccc3c(=O)n2-c2ccc(C)c(C)c2)c1	none
CCn1c2ccccc2c2cc(/C=N/n3cnnc3)ccc21	none
COc1ccc(/C=C2\N=C(SC)SC2=O)cc1OC	none
O=C(Nc1nc(-c2cccs2)cs1)c1ccc(S(=O)(=O)N2CCCC2)cc1	none
N[C@H](C(=O)O)c1nn[nH]n1	none
CCc1cc(C(=O)N=Nc2c(O)[nH]c3ccc([N+](=O)[O-])cc23)c2ccccc2n1	none
O=C(N/N=C\c1ccc(OC(=O)c2cccs2)cc1)c1ccc(Cl)cc1	Cruzain noTriton 10µM
N#Cc1c(NC(=O)COC(=O)c2ccc(F)cc2)sc2c1CCC2	Cruzain noTriton inconclusive
NC(=O)c1cc(-c2ccccc2)nc(Oc2ccccc2)n1	none
Cc1ccc2ccc3cc(C(=O)Nc4ccc(C)c(F)c4)nc3c2[nH]1	Cruzain noTriton inconclusive, Cruzain Triton 8.9µM
CC(NC(=O)CSc1nc(-c2cccc(Cl)c2)nc2cc(=O)[nH]n12)c1nc2ccccc2n1C (stereo not given)	none
O=S(=O)(c1ccccc1)N1CCC[C@@]2(CCN(c3cccc(-c4ccccc4)c3)C2)C1	Cruzain noTriton 3.98µM
O=C(Nc1cccnc1Cl)c1cc(-c2ccco2)on1	none
COc1cccc(C(c2sc3nc(-c4ccco4)nn3c2O)N2CCOCC2)c1 (stereo not given)	none
O=C1CSC2(C(=O)N(Cc3ccccc3F)c3ccccc32)N1c1ccc(F)cc1 (stereo not given)	none
O=C(CSc1nc2ccccc2o1)Nc1nncs1	none
COc1cc(Nc2nc(SCc3cccc(Cl)c3)nc3ccccc23)cc(OC)c1	Cruzain noTriton 20µM
COc1cccc(N2CCN(C(=O)c3cnc4c(C)cccn4c3=O)CC2)c1	none
Cc1ccccc1Nc1nc(-c2sc(NC(=O)c3ccc([N+](=O)[O-])cc3)nc2C)cs1	Cruzain noTriton 10µM
C=C(Cl)CSC(=S)N(CC)CC	none
Cc1cn2c(=O)cc(COC(=O)c3cccc(NC(=O)COc4ccccc4)c3)nc2s1	none
CCOC(=O)c1cc2c(=O)n3ccccc3nc2n(CC2CCCO2)c1=NC(=O)c1ccccc1OCC (stereo not given)	none
CC(C)(C)OC(=O)N1CCC(c2c(C(=O)NCCN3CCC(Cc4ccccc4)CC3)cnn2-c2ccc(F)cc2)CC1	none
CC(=O)c1ccc(NC(=O)CCn2nc(C)c(S(=O)(=O)N3CCC(C)CC3)c2C)cc1	none
Cc1cccc(NC(=O)/C(C#N)=C/c2ccc(C)o2)c1	none
CCCSc1nc2sc3c(c2c(=O)n1-c1ccccc1)CCC(C)C3 (stereo not given)	none
Cc1cc(/C=N/NC(=O)Cn2c3ccccc3c(=O)c3ccccc32)c(C)n1-c1ccc(Cl)cc1	Cruzain noTriton 3.2µM
C/C(CC(=O)Nc1ccc(OCc2ccccc2)cc1)=N\NC(=O)C(=O)Nc1ccc(C)c(Cl)c1	Cruzain noTriton 7.9µM
Cc1ccc(-c2cc3nc(-c4ccccc4)cc(N)n3n2)cc1	Cruzain noTriton 25.1µM
Cc1sc(NC(=O)Cc2ccc3c(c2)OCO3)nc1-c1ccc2c(c1)CCN2C(=O)c1ccc(F)cc1	Cruzain noTriton 6.3µM
Cc1ccc(CNC(=O)C(=O)Nc2c3c(nn2-c2ccc(F)cc2)CSC3)cc1	Cruzain noTriton 13µM
O=C(CN1C(=O)C2CC=CCC2C1=O)Nc1nnc(SCc2c(Cl)cccc2Cl)s1 (stereo not given)	Cruzain noTriton 15.8µM
CCC(CC)C(=O)Nc1ccc2nc(SCC(=O)N3CCc4ccccc43)sc2c1	none
CC1CCN(c2ccc(NC(=S)NC(=O)c3ccc(-c4cccc([N+](=O)[O-])c4)o3)cc2)CC1	Cruzain noTriton inconclusive
COc1ccccc1/C=C\C=N\n1c(-c2ccc(Cl)cc2Cl)n[nH]c1=S	Cruzain noTriton 32µM
Cc1ccc(C)c(NC(=O)CSc2nc(-c3ccccc3)cc(=O)[nH]2)c1	Cruzain noTriton inconclusive
CCOc1ccc(NC(=O)Cn2ncc3c2-c2cc(C)ccc2OC3)cc1	none
Cc1nn(Cc2c(Cl)cccc2Cl)c(C)c1NC(=O)c1sc2ccccc2c1Cl	none
CCOC(=O)c1cc2c(=O)n3cccc(C)c3nc2n(Cc2ccco2)c1=NC(=O)c1cccnc1	Cruzain noTriton inconclusive
O=C(Nc1nc(-c2ccccn2)cs1)c1ccc(Br)s1	Cruzain noTriton inconclusive
COc1ccc(CNC(=O)c2ccc3c(c2)N(Cc2cccc(Cl)c2)C(=O)c2ccccc2S3)c(OC)c1	Cruzain noTriton 12.6µM
O=C(COc1ccc(/C=N/NC(=O)c2cc3ccccc3o2)cc1Cl)Nc1ccccc1	Cruzain noTriton 20µM, Cruzain Triton 22µM
Cc1ccc(C2=N/C(=C/c3cccs3)C(=O)N2Nc2ccccc2)cc1	Cruzain noTriton 25µM
Cc1ccccc1-c1nc(CS(=O)(=O)CC(=O)NCCCc2ccccc2)c(C)o1	Cruzain noTriton inconclusive
Nc1ccc(-c2nc3ccc(N)cc3o2)cc1	Cruzain noTriton 15.8µM, Cruzain Triton 20µM
CCOc1cc(C2c3c(-c4cc(C)ccc4O)n[nH]c3C(=O)N2CCCOC(C)C)ccc1O (stereo not given)	none
COCCCn1c(=O)c2sccc2n2c(CCCC(=O)Nc3cc(C)cc(C)c3)nnc12	none
CCCCNC(=O)NS(=O)(=O)c1ccc(C)cc1	none
COc1ccc(-c2nnc(SCC(=O)N3CCN(c4ccccc4)CC3)o2)cc1OC	none
COc1ccc(CC(=O)N2CCc3c([nH]c4ccccc34)C2c2ccc(SC)cc2)cc1 (stereo not given)	Cruzain noTriton 25.1µM
O=C(CNC(=O)c1ccccc1F)OC(C(=O)Nc1cc(C(F)(F)F)ccc1Cl)c1ccccc1 (stereo not given)	Cruzain noTriton 7.9µM, Cruzain Triton 5µM
CCOc1cc(C(=O)Nc2ccc(NC(=O)c3cc4ccccc4o3)c(OC)c2)cc(OCC)c1OCC	none
COc1cccc(-c2ccc3c(N)c(C(=O)c4ccc(Br)cc4)sc3n2)c1	Cruzain noTriton 7.94µM
